PubChem BioAssay AID1159580 (chemical genetic matrix, 2015)
“And” between values parts separate entries of the source, which are not always exact repeats. Equal entries are not always repeated. About 2,000 (36%) of roughly 5,500 compounds were called active. About 18% were inconclusive and are not listed. No stated cut-off is given here; in the data, active means normalized growth mostly below about 0.91 (no sharp cut-off); inconclusive means no clear call, values can overlap the other calls; inactive means mostly above about 0.92. The list shows a part of the results.

Assay: chemical genetic growth profiling, strain panel (AID 1159580);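 further: tested at 20 µM; growth read once vehicle control cultures reached saturation at 30 °C; 1 = growth at the plate median or of vehicle wells; lower values mean less growth of the strain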
Conditions: S. cerevisiae deletion strains, growth OD

Measured: normalized growth

CCN(CC)CCCC(C)Nc1ccnc2cc(Cl)ccc12 (configuration not stated)
inactive: locus YAL013W, strain DEP1, hits give low values 1.02 and 1.01 | locus YAL021C, strain ccr4, hits give low values 1.04 | locus YAL026C, strain drs2, hits give low values 1.02 | locus YAL030W, strain snc1, hits give low values 1.02 | locus YAL040C, strain CLN3, hits give low values 1.01 | locus YBL061C, strain skt5, hits give low values 1.03 | locus YBR009C, strain hhf1, hits give low values 1.01 | locus YBR021W, strain FUR4, hits give low values 0.976 | locus YBR023C, strain chs3, hits give low values 1.03 | locus YBR171W, strain sec66, hits give low values 1.05 | locus YBR229C, strain ROT2, hits give low values 1.01 | locus YBR231C, strain swc5, hits give low values 1.03 | locus YBR279W, strain paf1, hits give low values 1.02 | locus YCL011C, strain gbp2, hits give low values 1.04 | locus YCL016C, strain dcc1, hits give low values 1.03 | locus YCL029C, strain bik1, hits give low values 1.01 | locus YCL061C, strain MRC1 (second series), hits give low values 1.01 | locus YCL069W, strain vba3, hits give low values 1.03 | locus YCR088W, strain abp1, hits give low values 1.02 | locus YDL005C, strain med2, hits give low values 1.03 | locus YDL035C, strain GPR1, hits give low values 0.995 | locus YDL040C, strain nat1, hits give low values 1.03 | locus YDL074C, strain BRE1, hits give low values 1.04 | locus YDL101C, strain DUN1, hits give low values 1.04 | locus YDL134C, strain PPH21, hits give low values 0.985 | locus YDL185W, strain tfp1, hits give low values 1 | locus YDL192W, strain arf1, hits give low values 1 | locus YDR001C, strain nth1, hits give low values 1.03 | locus YDR069C, strain doa4, hits give low values 0.998 | locus YDR101C, strain arx1, hits give low values 0.993 | locus YDR137W, strain rgp1, hits give low values 1.06 | locus YDR159W, strain sac3, hits give low values 1.06 | locus YDR162C, strain NBP2, hits give low values 1.01 | locus YDR195W, strain ref2 1.07 | locus YDR297W, strain sur2, hits give low values 1.03 | locus YDR318W, strain mcm21, hits give low values 1.02 | locus YDR334W, strain swr1, hits give low values 1.03 | locus YDR335W, strain msn5, hits give low values 1.03 | locus YDR363W, strain ESC2, hits give low values 1.01 | locus YDR388W, hits give low values 1.01 | locus YDR392W, strain spt3, hits give low values 0.937 | locus YDR502C, strain sam2, hits give low values 0.995 | locus YEL003W, strain gim4, hits give low values 1.03 | locus YEL037C, strain rad23, hits give low values 1.03 | locus YEL061C, strain CIN8 (second series), hits give low values 1.03 | locus YEL061C, strain CIN8, hits give low values 1.01 | locus YER002W, strain NOP16, hits give low values 0.994 | locus YER015W, strain faa2, hits give low values 1.03 | locus YER016W, strain bim1, hits give low values 1 | locus YER110C, hits give low values 1.02 | locus YER111C, strain swi4, hits give low values 1.04 | locus YER155C, strain BEM2 (second series), hits give low values 0.966 | locus YER155C, strain BEM2, hits give low values 1.01 | locus YER167W, strain BCK2, hits give low values 1.01 | locus YFR010W, strain ubp6, hits give low values 1.03 | locus YGL078C, strain dbp3, hits give low values 1.02 | locus YGL086W, strain mad1, hits give low values 0.996 | locus YGL167C, strain pmr1, hits give low values 1.04 | locus YGL173C, strain kem1, hits give low values 1.04 | locus YGL227W, strain vid30, hits give low values 1.03 | locus YGL240W, strain doc1, hits give low values 1.03 | locus YGL248W, strain PDE1, hits give low values 1.04 | locus YGL253W, strain hxk2, hits give low values 1.01 | locus YGR135W, strain pre9, hits give low values 1.04 | locus YGR252W, strain gcn5, hits give low values 1.02 | locus YHR013C, strain ard1, hits give low values 0.965 | locus YHR027C, strain rpn1, hits give low values 1.03 | locus YHR030C, strain SLT2, hits give low values 1 and 0.96 | locus YHR079C, strain IRE1 (second series), hits give low values 1.01 | locus YHR079C, strain IRE1, hits give low values 0.961 | locus YHR094C, strain hxt1, hits give low values 1.01 | locus YHR129C, strain ARP1, hits give low values 1.02 | locus YHR142W, strain chs7, hits give low values 1.04 | locus YHR200W, strain rpn10, hits give low values 1.01 | locus YIL066C, strain RNR3, hits give low values 1.02 | locus YIL073C, strain SPO22, hits give low values 1.01 | locus YIL125W, strain kgd1, hits give low values 1 | locus YIR030C, strain dcg1, hits give low values 1 | locus YJL092W, strain hpr5, hits give low values 1.02 | locus YJL095W, strain BCK1 (second series), hits give low values 1.03 | locus YJL095W, strain BCK1, hits give low values 1.07 and 0.962 | locus YJL115W, strain asf1, hits give low values 1.05 | locus YJL129C, strain trk1, hits give low values 1.02 | locus YJL134W, strain LCB3, hits give low values 1.01 | locus YJL154C, strain vps35, hits give low values 1.02 | locus YJL164C, strain tpk1, hits give low values 1.02 | locus YJL166W, strain qcr8, hits give low values 1 | locus YJL168C, strain set2, hits give low values 1.01 | locus YJL187C, strain SWE1 (second series), hits give low values 1.05 | locus YJL187C, strain SWE1, hits give low values 1.03 | locus YJR043C, strain POL32, hits give low values 0.981 | locus YJR066W, strain TOR1, hits give low values 0.979
